This is an account of results in PubChem BioAssay.

Active and inactive are the calls of the source. The rule behind the calls is not given here.

The assay is described as follows: inhibition of 3D7 malaria parasite growth – strain 3D7 (AID 2306).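 Note: 0% = DMSO wells and 100% = chloroquine plus artemisinin control wells.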 To be noted: P. falciparum 3D7 erythrocytic growth, LDH absorbance, 72 h; at 2 µM; active compounds read high.
Turning to `CC[C@@H]([C@@H](Cc1cc2ccccc2s1)C(=O)N[C@@H](CCCCNC(=O)OCc1ccccc1)C(=O)Nc1ccccn1)N(O)C=O`, the growth inhibition is 96% (active). Take `CC(C)(C)c1ccc(C(=O)N2CCC3(CC2)C(=O)N(CC(=O)NCC2CCCO2)CN3c2ccccc2)cc1` (configuration not stated): the growth inhibition is 100% (active).

Take `NC(=O)c1cccc(CNC(=O)NC[C@H]2CN(Cc3ccc(Cl)c(Cl)c3)CCO2)c1`: the growth inhibition is 98% (active).

In the case of `Cc1cc(Nc2cccc(Cl)c2)nc2ccc(NC(=O)c3ccc(=O)[nH]c3)cc12`, the growth inhibition was 100% (active). For the compound `COc1ccc(NC(=O)Nc2ccc(-c3cccc(-c4nc5c(C)cccc5[nH]4)c3)cc2)cc1`, the growth inhibition is 101% (active). As for `CN(C)CCN(Cc1ccccc1-c1ccc(CNCCc2ccccc2)cc1)C(=O)NC1CCCCC1`, the figure is 88% (active). Take `CN1CCC(N(Cc2ccc(-c3ccc(C(F)(F)F)cc3)nc2)C(=O)Cn2c(CCc3cccc(F)c3F)cc(=O)c3ccccc32)CC1`: the growth inhibition is 91% (active). `CC(c1cccc(S(=O)(=O)NCc2cccc(C(F)(F)F)c2)c1)N1CCC(N2CCCCC2)CC1` (configuration not stated): the growth inhibition is 99% (active). As for `CCCn1c(Sc2ccc(C#N)c([N+](=O)[O-])c2)nnc1-c1ccc(OC)cc1`, the figure is 94% (active). As for `CCOC(=O)C(C(C)=O)C(c1ccccc1)C(C(C)=O)C(=O)OCC` (configuration not stated), the figure is 95% (active). As for `FC(F)(F)c1ccc2nc(-c3cccc(-c4ccc(CNCCc5ccncc5)cc4)c3)[nH]c2c1`, the figure is 99% (active); as for `CC(C)c1nc(N2CCN(C(=S)NCc3ccccc3)CC2)c(C#N)c2c1COC(C)(C)C2`, 99% (active). For `O=C(NCCc1ccc(Cl)c(Cl)c1)[C@@H]1CCCN1C(=O)c1ccc(O)c(-c2ccc(Cl)c(Cl)c2)c1`, the growth inhibition is 99% (active). The same measure for `NCC1CCCN1Cc1cccc(-c2ccc(-c3nc4ccc(C(F)(F)F)cc4[nH]3)s2)c1` (configuration not stated): 102% (active); for `CN(CCCNc1ccc(C(=O)Nc2ccc(C(F)(F)F)cc2)cc1[N+](=O)[O-])Cc1ccccc1`: 100% (active). As for `Cc1ccc(-c2cc(C(=O)Nc3ccc(S(=O)(=O)N4CCCCC4C)cc3)[nH]n2)c(O)c1` (configuration not stated), the growth inhibition is 100% (active). As for `COc1ccccc1-c1cccc(Nc2c(Nc3ccc(Cl)cc3)c(=O)c2=O)c1`, the figure is 81% (active); as for `O=C(Nc1cccnc1)c1cc(-c2cc(Cl)ccc2O)n[nH]1`, 98% (active); as for `Cc1ccc(NC(=O)c2ccc(CN3CCCN(CC4CCCCC4)CC3)cc2)cc1C`, 86% (active). The same measure for `Cc1cc(N2CCN(C(=O)OC(C)(C)C)CC2)ccc1N`: 92% (active); for `O=C1CSc2ccc(CNC3CCN(CCc4c(F)cnc5ccc(F)cc45)CC3)nc2N1`: 97% (active). `CCN(CC)CCOc1c(Cl)cc(Cl)cc1CNCCCNc1cc(=O)c2ccccc2[nH]1`: the growth inhibition is 97% (active).

On to `Cc1cc(NC(=O)NCCN2CCC(NS(=O)(=O)c3ccc(Br)cc3)C2)c2ccccc2n1` (configuration not stated), for which the growth inhibition is 99% (active). The same measure for `Cc1cc(N[C@@H](Cc2ccccc2)C(=O)Nc2ccccc2)nc(NCCc2cccnc2)n1`: 95% (active); for `COc1ccc(C2CCN(CCCNC(=O)c3ccc(NC(=O)c4ccc(Cl)cc4)cc3)CC2)c(OC)c1`: 99% (active). The same measure for `COc1ccccc1CCNc1nc(C)cc(N[C@@H](Cc2ccccc2)C(=O)NCCCOC(C)C)n1`: 99% (active); for `Cc1ccccc1C(O)CNc1ccnc(Nc2cccc(C#N)c2)n1` (configuration not stated): 94% (active); for `COc1cc2nc(Nc3ccc(C)cc3)nc(Nc3ccc(C)cc3)c2cc1OC`: 101% (active). As for `CC(CCCCC(=O)Nc1ccc(CC(C)NCCc2cccc(Cl)c2)cc1)NCCc1cccc(Cl)c1` (configuration not stated), the figure is 91% (active). For `CCc1cn2c3c(cc(C(=O)N[C@@H](Cc4ccccc4)[C@H](O)CN[C@@H](C)CC)cc13)N(C)S(=O)(=O)CC2`, the growth inhibition was 99% (active).

For `CCOc1ccc(NC(=O)c2ccc(CN3CCCN(Cc4cccc(O)c4)CC3)cc2)cc1`, the growth inhibition was 85% (active). Regarding `Cc1cccc2[nH]c(-c3ccc(-c4ccc(CN5CCC(C(N)=O)CC5)cc4)s3)nc12`, the growth inhibition is 97% (active). The same measure for `CN(Cc1cc(C(F)(F)F)cc(C(F)(F)F)c1)C(=O)C(Cc1ccc(F)cc1)C1CCCNC1` (configuration not stated): 96% (active); for `Cc1cccc2[nH]c(-c3cccc(-c4cccc(NC(=O)c5ccncc5)c4)c3)nc12`: 100% (active). The same measure for `Oc1c(Cl)cc(-c2ccccc2)cc1CNC1CCCCC1`: 97% (active); for `NC(N)=Nc1nc(-c2cccc(NC(=O)NCc3ccc(OC(F)(F)F)cc3)c2)cs1`: 100% (active). The same measure for `C=CCc1cccc(CN2CCC(c3cc(=O)[nH]c(-c4ccccn4)n3)CC2)c1O`: 91% (active).
